# This is a sample that favours compounds with a hit; in the whole collection about 4.7% have one here.
# SARS 3CLpro inh: SARS-CoV 3CLpro protease inhibition | P0C6X7 | recombinant SARS-CoV 3CLpro, quenched FRET peptide cleavage | inhibition, % at 6 µM | 290,000 compounds, 0.14% hits; in the data active = inhibition above about 12%
# FBA Mtb inh: inhibits M. tuberculosis FBA enzyme | purified M. tuberculosis FBA, fluorescence read-out | inhibition, % at 1 µM | 360,000 compounds, 2.3% hits; in the data active = inhibition above about 27%;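 note: 0% = vehicle and 100% = reference inhibitor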
# Target sequence (P9WQA3 whole entry, looked up): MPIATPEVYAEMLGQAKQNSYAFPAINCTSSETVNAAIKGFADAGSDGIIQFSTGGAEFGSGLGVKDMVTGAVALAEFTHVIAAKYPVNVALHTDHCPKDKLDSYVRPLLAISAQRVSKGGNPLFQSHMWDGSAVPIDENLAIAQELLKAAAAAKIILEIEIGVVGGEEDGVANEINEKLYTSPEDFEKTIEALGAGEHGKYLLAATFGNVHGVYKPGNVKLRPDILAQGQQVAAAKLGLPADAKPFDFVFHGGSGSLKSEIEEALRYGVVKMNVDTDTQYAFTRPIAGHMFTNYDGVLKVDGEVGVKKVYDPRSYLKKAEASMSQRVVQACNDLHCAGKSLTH
# CCHF vOTU inh-1: blocks the CCHF virus ovarian tumor domain protease | inhibition, % at 11.5 µM | 370,000 compounds, 0.55% hits | CCHFV vOTU protease, Pep-AMC fluorescence | AID 651958; note: 0% = vehicle wells with enzyme and 100% = no enzyme wells
# DUSP3 inh: DUSP3 (human) phosphatase inhibition; P51452; inhibition, % at 13.3 µM; recombinant VHR phosphatase, pNPP absorbance; 290,000 compounds, 0.52% hits; in the data active = inhibition above about 50%
# GDH-TPI counter: counter-screen for M. tuberculosis FBA inhibitors: GDH-TPI coupled enzymes; GDH-TPI coupled enzyme counterscreen, NADH absorbance; inhibition, % at 4.8 µM; 360,000 compounds, 1.2% hits; AID 588335;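 note: 0% = DMSO wells and 100% = wells lacking the enzyme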
# RecA splice inh: inhibitors of M. tuberculosis RecA intein splicing; P9WHJ3; AID 2221; inhibition, % (concentration not given with the values); cell-free RecA intein splicing, fluorescence; 290,000 compounds, 0.75% hits; in the data active = inhibition above about 30%;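 note: 0% = vehicle wells and 100% = reference inhibitor control wells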
# CCHF vOTU inh-2: confirmation of CCHF virus vOTU protease inhibitors; shares compounds with CCHF vOTU inh-1; Recombinant CCHFV vOTU, Pep-AMC fluorescence; inhibition, % at 11.5 µM; 1,900 compounds, 17% hits; AID 686976
# * hit, by the source's call; x = no result shown. Cut-off read from the data, not from the text of the source, unless noted: active = inhibition above about 30%; inactive = the rest.
SMILES,SARS 3CLpro inh,FBA Mtb inh,CCHF vOTU inh-1,DUSP3 inh,GDH-TPI counter,RecA splice inh,CCHF vOTU inh-2
Cc1ccc(C(=O)N2CCCC(Nc3ccc(F)cc3)C2)cc1C (configuration not stated),5,0,30*,-11,5,0,4
COc1ccc(-n2c(SCC(=O)Nc3ccc(Oc4ccccc4)cc3)nnc2-c2ccco2)cc1,x,x,2,x,x,x,x
C[C@H](CO)N1C[C@H](C)[C@@H](CN(C)C(=O)NC2CCCC2)Oc2cc(Br)ccc2S1(=O)=O,x,0,30*,x,0,x,-10
Cc1ccc(/C=N/NC(=O)c2nnn(-c3nonc3N)c2-c2cccs2)cc1,-4,7,-5,20,27,-4,x
C[n+]1c(-c2ccccc2)cc2c(=Cc3ccc([N+](=O)[O-])cc3)c3ccccc3n21,x,-3,93*,x,9,x,57*
O=C(NCc1ccc(Cl)c(Cl)c1)c1cc(C2CCCCN2C(=O)C2CCCCC2)on1 (configuration not stated),x,-1,31*,x,8,x,5
CCOC(=O)c1c(C)[nH]c(C(=O)CN(C)CC(=O)Nc2ccccc2Cl)c1C,x,-1,-1,x,7,x,x
COc1ccc(N=NC2=C(O)CC(C)(C)CC2=O)cc1,1,-26,32*,7,16,-1,4
COc1ccc2nc(NC(=O)c3c(C)noc3C)sc2c1,x,8,-1,x,19,x,x
Cc1ccccc1NC(=O)c1ccc(OCc2c(C)noc2C)cc1,x,-2,-1,x,-7,x,x
COCC(=O)OC1CCn2c1nc1c2C(=O)C(C)=C(NC(C)=O)C1=O (configuration not stated),x,0,100*,x,0,x,100*
COC1=C(N)C(=O)c2nc(C)ccc2C1=O,x,1,55*,x,8,x,107*
Cc1ccnc2nc(NC(=O)c3ccco3)nn12,-1,-5,4,4,0,1,x
Cc1ccc(-c2cc(C#N)c3n(c2=O)CCC3)cc1,x,x,-6,x,x,x,x
Cc1ccc(Cn2c(=N)c(C(=O)NC3CCCCC3)cc3c(=O)n4ccccc4nc32)cc1,-2,24,-1,-1,-3,-47,x
O=C1c2ccccc2/C(=C\c2ccc(Br)nc2)N1c1ccccc1,x,x,2,x,x,x,x
CCc1nc2c(OCCC3CCCCC3)cccn2c1N(C)C(=O)c1ccncc1,x,0,31*,x,-3,x,-1
CCCCNC(=O)C(NC(=O)c1cccnc1OC)C(=O)c1ccccc1 (configuration not stated),x,x,-6,x,x,x,x
Cc1nnc(N/N=C\c2ccc(-c3cccc(C(=O)O)c3)o2)n1N,0,18,73*,18,18,-8,-25
O=C1C(Cl)=C(N2CCCCCC2)C(=O)N1c1ccc(Br)cc1,-1,-1,5,-16,-9,17,x
CN(C)C(CNC(=O)c1ccc(NS(=O)(=O)c2ccc3[nH]c(=O)[nH]c3c2)cc1)c1ccccc1 (configuration not stated),x,-2,31*,x,-3,0,-16
Nc1cc(S(=O)(=O)O)cc2ccc(S(=O)(=O)O)cc12,x,115*,44*,x,1,x,-97
O=C(c1ccc2nc(-c3ccco3)c(-c3ccco3)nc2c1)N1CCN(c2ncccn2)CC1,1,-7,32*,13,11,-17,50*
COC(=O)c1ccc2c(c1C(=O)OC)CN(S(=O)(=O)C(C)(C)C)[C@@H]2CCO,x,4,4,x,-6,x,x
CC(C)(O)[C@H](O)COc1c2ccoc2cc2oc(=O)ccc12,-3,2,2,20,15,-2,x
CCC(Sc1nc2ccsc2c(=O)n1Cc1ccc(C(=O)O)cc1)C(=O)Nc1ccc(C)c(Cl)c1 (configuration not stated),10,3,31*,-14,2,0,8
CC(C)CNC(=O)C1(C)CCCCCN1Cc1ccccc1-c1ccccc1 (configuration not stated),x,0,35*,x,2,x,9
